# According to PubChem BioAssay:
# Calls of active or inactive are those of the source.
# Experiments:
# [1] = system: PRMT1 (protein arginine N-methyltransferase 1); assay: PRMT1 binders on small-molecule microarrays, primary screen, biochemical, small-molecule microarray, 635 nm fluorescence (AID 1088); conditions: small-molecule microarray binding, higher = more signal;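 also: binding of Prmt1 protein to compounds spotted on small-molecule microarray slides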
# [2] = yeast growth modulation, basal conditions, primary screen, YJM789 clinical isolate, OD600, 24 h (AID 1089);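 also: growth of clinical yeast isolate S. cerevisiae YJM 789 seeded 1000 cells per well; test concentration not given here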; conditions: S. cerevisiae YJM789 growth, higher = more signal, called active from +8 up or from −8 down
# [3] = fission yeast growth modulation, primary screen, strain 972, OD600, 24 h, no modulator (AID 1090);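 also: basal condition with compound alone and no growth modifier present; test concentration not given here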; conditions: S. pombe 972 growth, higher = more signal, called active from +8 up or from −8 down
# [4] = S. cerevisiae growth modulation with rapamycin, primary screen, strain BY4716, OD600, 96 h (AID 1091); conditions: higher = more signal, called active from +8 up or from −8 down; also: test concentration not given here
# [5] = biological target: Torsin-1A-interacting protein 2 (Homo sapiens) (UniProt Q8NFQ8); assay: LULL1 binders on small-molecule microarray, primary screen, cell lysate, human LULL1 lysate, 635/667 nm fluorescence (AID 1092); conditions: hLULL1 lysate binding, 635 nm fluorescence, higher = more signal;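 also: probe is lysate of COS7 cells overexpressing human LULL1; score merges per-feature 667 nm fluorescence with signal-to-noise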
# Chain of Torsin-1A-interacting protein 2 (Homo sapiens) (Q8NFQ8 whole entry, looked up): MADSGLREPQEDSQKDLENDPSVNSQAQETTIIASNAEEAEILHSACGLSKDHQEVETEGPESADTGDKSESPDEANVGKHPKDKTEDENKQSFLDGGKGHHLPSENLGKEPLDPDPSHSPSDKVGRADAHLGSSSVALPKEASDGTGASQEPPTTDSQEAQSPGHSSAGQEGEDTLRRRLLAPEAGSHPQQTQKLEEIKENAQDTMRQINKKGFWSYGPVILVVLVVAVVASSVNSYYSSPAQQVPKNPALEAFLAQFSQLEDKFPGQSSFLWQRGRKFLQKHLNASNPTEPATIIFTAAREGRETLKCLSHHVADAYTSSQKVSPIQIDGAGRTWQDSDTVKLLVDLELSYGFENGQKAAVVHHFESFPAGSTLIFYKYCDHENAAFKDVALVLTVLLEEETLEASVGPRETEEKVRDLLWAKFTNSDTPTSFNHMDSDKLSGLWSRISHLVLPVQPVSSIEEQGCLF
# [6] = E. coli growth modulation, two-sided OD650, primary screen, E. coli filamentation project, strain DRC41, 24 h (AID 1093); conditions: OD650, 24 h, higher = more signal, called active from +8 up or from −8 down;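 also: MC1000 strain lacking acrAB efflux and sulA so SOS filamentation is blocked; test concentration not given here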
# [7] = small-molecule microarray binders of probe aLefty2, primary screen, biochemical, biotinylated probe, 635/667 nm fluorescence (AID 1094); conditions: higher = more signal;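 also: score merges spot fluorescence near 667 nm with spot signal-to-noise ratio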
# [8] = system: Noggin (protein binding on small-molecule microarray); assay: Noggin binders on small-molecule microarray, primary screen, biochemical, 635/667 nm fluorescence (AID 1095); conditions: 635 nm fluorescence, higher = more signal;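 also: score merges 667 nm feature fluorescence with signal to noise over triplicate slides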
# [9] = biological target: Neurogenic locus notch homolog protein 3 (Homo sapiens) (UniProt Q9UM47); assay: NOTCH3 binders on small-molecule microarray, primary screen, biochemical, 635/667 nm fluorescence (AID 1096); conditions: NOTCH3 binding, 635 nm fluorescence, higher = more signal
# Chain of Neurogenic locus notch homolog protein 3 (Homo sapiens) (Q9UM47 whole entry, looked up): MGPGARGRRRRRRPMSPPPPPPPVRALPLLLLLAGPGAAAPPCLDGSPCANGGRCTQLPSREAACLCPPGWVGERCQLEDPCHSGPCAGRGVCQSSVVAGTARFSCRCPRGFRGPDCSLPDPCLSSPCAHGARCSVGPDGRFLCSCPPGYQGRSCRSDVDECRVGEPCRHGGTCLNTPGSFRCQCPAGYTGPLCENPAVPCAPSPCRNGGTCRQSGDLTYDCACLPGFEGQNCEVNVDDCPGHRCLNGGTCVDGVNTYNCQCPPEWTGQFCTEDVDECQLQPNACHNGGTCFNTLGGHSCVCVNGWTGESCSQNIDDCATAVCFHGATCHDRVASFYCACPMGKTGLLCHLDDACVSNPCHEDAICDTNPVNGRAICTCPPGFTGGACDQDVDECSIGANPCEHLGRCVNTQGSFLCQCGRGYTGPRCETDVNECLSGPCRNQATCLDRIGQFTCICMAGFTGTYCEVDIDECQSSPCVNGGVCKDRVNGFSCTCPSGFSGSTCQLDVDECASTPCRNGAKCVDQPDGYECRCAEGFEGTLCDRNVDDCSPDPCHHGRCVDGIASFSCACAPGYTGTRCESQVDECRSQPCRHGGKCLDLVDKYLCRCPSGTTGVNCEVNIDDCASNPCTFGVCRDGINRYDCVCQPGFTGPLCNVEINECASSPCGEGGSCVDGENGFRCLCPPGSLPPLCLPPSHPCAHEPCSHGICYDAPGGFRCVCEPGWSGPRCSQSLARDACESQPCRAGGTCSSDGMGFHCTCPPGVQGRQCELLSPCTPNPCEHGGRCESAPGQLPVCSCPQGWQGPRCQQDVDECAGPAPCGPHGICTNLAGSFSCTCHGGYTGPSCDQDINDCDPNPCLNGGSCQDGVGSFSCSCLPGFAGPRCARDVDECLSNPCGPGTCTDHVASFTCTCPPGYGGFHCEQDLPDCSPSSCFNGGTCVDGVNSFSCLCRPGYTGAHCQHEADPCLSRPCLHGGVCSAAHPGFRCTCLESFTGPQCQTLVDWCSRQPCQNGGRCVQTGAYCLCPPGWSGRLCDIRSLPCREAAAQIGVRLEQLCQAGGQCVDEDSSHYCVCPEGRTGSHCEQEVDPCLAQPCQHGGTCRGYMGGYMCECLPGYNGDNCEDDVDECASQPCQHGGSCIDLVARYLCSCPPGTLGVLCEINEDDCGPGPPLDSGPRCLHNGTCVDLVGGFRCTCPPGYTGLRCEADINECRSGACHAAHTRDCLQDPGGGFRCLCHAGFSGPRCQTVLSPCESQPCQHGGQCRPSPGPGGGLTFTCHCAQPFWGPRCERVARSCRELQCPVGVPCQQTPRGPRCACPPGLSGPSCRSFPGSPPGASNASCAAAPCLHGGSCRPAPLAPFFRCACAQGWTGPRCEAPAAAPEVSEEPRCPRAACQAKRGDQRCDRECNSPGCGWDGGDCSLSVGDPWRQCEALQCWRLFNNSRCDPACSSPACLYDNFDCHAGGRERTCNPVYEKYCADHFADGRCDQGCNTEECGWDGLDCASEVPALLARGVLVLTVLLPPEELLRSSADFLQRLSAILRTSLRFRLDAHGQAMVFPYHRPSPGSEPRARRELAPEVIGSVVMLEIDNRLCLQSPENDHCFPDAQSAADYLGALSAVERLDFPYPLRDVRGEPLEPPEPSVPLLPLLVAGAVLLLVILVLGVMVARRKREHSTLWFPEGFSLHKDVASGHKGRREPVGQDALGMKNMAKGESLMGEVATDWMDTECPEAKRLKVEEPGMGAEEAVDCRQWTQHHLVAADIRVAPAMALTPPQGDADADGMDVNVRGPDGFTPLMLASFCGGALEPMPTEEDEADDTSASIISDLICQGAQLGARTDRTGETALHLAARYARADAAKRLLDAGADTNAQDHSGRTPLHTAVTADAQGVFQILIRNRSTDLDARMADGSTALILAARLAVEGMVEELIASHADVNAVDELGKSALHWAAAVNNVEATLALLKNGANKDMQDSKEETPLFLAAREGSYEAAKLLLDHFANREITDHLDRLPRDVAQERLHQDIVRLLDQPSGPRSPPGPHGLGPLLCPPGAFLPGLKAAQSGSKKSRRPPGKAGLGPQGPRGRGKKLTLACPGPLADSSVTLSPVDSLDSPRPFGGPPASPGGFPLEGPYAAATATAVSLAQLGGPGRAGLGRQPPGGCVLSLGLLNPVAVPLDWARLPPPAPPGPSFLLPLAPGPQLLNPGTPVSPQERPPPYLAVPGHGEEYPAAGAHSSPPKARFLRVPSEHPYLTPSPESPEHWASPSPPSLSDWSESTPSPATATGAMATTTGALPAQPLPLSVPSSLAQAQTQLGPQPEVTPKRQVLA
# [10] = small-molecule microarray binders of probe aEGFR, primary screen, biochemical, biotinylated probe, 635/667 nm fluorescence (AID 1097); conditions: higher = more signal;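 also: probe is a biotinylated anti-EGFR antibody binding compounds printed on slides; score combines fluorescence near 667 nm and signal to noise of each spot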
# [11] = system: Plasmodium falciparum Sir2 (PF13_0152, Sir2A); assay: pfSir2 binders on small-molecule microarrays, primary screen, biochemical, small-molecule microarray, 635 nm fluorescence (AID 1098); conditions: small-molecule microarray binding, fluorescence 635 nm; higher = more signal;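 also: score merges spot fluorescence intensity with its signal-to-noise ratio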
# [12] = small-molecule microarray binders of probe aDKK1, primary screen, biochemical, biotinylated probe, 635/667 nm fluorescence (AID 1099); conditions: higher = more signal;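 also: score merges 667nm spot fluorescence with signal to noise across triplicate slides; reference of the scale not given here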
# [13] = small-molecule microarray binders of probe aCHRDL2, primary screen, biochemical, biotinylated probe, 635/667 nm fluorescence (AID 1100); conditions: higher = more signal
# [14] = splicing luciferase reporter signal modulators, primary screen, spliceosome inhibition project, cell-based, HEK293, splice +/- reporter (AID 1101); conditions: luminescence, 24 h, higher = more signal, called active from +8 up or from −8 down;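 also: HEK293 cells carrying a splicing-competent luciferase reporter gene; test concentration not given here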
# [15] = biological target: Fibroblast growth factor 10 (Homo sapiens) (UniProt O15520); assay: FGF10 binders on small-molecule microarrays, primary screen, biochemical, small-molecule microarray, 635 nm fluorescence (AID 1102); conditions: FGF10 binding, fluorescence 635 nm, higher = more signal
# Chain of Fibroblast growth factor 10 (Homo sapiens) (O15520 whole entry, looked up): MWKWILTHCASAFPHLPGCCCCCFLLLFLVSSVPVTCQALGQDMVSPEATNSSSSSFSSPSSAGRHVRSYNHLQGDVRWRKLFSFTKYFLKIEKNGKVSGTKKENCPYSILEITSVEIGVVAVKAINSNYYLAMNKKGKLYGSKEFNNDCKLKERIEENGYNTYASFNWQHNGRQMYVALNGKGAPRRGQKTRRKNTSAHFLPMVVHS
# [16] = system: glycogen synthase kinase-3 (GSK3A per assay name; protocol says GSK3B); assay: GSK3 binders on small-molecule microarrays, primary screen, biochemical, small-molecule microarray, 635 nm fluorescence, GSK3A (AID 1103); conditions: small-molecule microarray binding, fluorescence 635 nm; higher = more signal; also: the record names both GSK3A and GSK3B
# [17] = biological target: Epidermal growth factor receptor (Homo sapiens) (UniProt P00533); assay: EGFR binders on small-molecule microarrays, primary screen, biochemical, small-molecule microarray, 635 nm fluorescence (AID 1104); conditions: EGFR binding, higher = more signal;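 also: score merges 667 nm emission intensity with spot signal to noise over triplicate slides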
# Chain of Epidermal growth factor receptor (Homo sapiens) (P00533 whole entry, looked up): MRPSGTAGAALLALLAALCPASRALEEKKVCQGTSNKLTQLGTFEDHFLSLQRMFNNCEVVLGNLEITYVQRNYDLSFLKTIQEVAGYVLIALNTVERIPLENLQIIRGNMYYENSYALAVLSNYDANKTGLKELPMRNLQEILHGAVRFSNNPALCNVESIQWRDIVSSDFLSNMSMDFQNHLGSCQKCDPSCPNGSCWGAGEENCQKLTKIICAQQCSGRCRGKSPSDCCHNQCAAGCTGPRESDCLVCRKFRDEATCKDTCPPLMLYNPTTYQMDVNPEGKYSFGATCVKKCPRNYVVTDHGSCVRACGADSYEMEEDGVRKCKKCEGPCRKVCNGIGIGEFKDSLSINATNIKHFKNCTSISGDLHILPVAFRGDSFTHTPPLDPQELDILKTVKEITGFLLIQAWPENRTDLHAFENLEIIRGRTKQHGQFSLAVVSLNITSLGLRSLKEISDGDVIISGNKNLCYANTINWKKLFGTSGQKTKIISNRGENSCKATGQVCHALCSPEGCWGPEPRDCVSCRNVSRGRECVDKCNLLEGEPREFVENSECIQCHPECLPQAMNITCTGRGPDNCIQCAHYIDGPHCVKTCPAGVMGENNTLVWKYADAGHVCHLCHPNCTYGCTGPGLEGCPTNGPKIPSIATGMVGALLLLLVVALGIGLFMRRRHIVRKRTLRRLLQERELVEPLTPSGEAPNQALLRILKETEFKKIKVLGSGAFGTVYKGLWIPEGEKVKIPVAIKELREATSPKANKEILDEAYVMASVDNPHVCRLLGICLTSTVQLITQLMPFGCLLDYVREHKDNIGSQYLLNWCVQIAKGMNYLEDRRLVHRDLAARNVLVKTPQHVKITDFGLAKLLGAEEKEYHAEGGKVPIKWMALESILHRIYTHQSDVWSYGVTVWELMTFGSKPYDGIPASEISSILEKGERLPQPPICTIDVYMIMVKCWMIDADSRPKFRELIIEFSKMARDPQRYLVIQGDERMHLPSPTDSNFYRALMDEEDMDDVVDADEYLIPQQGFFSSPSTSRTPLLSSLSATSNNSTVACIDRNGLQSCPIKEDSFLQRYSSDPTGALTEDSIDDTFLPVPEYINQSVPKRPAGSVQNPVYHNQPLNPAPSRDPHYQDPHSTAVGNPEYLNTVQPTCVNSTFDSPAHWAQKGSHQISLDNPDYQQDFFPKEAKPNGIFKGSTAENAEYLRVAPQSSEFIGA
# [18] = biological target: Follistatin-related protein 3 (Homo sapiens) (UniProt O95633); assay: FSTL3 binders on small-molecule microarrays, primary screen, biochemical, small-molecule microarray, 635 nm fluorescence (AID 1105); conditions: FSTL3 binding, higher = more signal;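 also: score merges emission near 667 nm and signal to noise per printed spot across three slides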
# Chain of Follistatin-related protein 3 (Homo sapiens) (O95633 whole entry, looked up): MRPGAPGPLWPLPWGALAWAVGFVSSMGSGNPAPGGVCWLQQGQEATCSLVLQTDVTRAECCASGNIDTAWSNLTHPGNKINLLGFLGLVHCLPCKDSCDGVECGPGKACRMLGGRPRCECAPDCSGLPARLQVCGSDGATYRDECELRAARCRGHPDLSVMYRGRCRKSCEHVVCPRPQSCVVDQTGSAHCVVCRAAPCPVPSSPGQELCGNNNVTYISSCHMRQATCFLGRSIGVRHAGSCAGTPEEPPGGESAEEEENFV
# [19] = biological target: Dickkopf-related protein 1 (Homo sapiens) (UniProt O94907); assay: DKK1 binders on small-molecule microarrays, primary screen, biochemical, small-molecule microarray, 635 nm fluorescence scan (AID 1106); conditions: DKK1 binding, higher = more signal;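 also: score merges emission near 667 nm with signal to noise over three replicate slides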
# Chain of Dickkopf-related protein 1 (Homo sapiens) (O94907 whole entry, looked up): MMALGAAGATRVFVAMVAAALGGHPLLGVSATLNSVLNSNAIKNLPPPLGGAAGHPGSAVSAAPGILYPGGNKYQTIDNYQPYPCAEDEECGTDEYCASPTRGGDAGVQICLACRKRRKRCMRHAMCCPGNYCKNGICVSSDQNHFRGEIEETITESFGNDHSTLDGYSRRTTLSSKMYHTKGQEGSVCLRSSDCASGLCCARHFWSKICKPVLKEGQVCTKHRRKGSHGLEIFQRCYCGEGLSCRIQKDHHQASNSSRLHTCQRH
# [20] = system: Inhibin beta A chain (activin A); assay: INHBA (activin A) binders on microarrays, primary screen, biochemical, small-molecule microarray, 635 nm fluorescence scan (AID 1107); conditions: small-molecule microarray binding, higher = more signal;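 also: mouse activin A protein probed at 4.33 µg/mL on printed slides; score merges bound-protein fluorescence near 667 nm with spot signal-to-noise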
SMILES,composite z-score [1],z-score [2],z-score [3],z-score [4],composite z-score [5],z-score [6],composite z-score [7],composite z-score [8],composite z-score [9],composite z-score [10],composite z-score [11],composite z-score [12],composite z-score [13],z-score [14],composite z-score [15],composite z-score [16],composite z-score [17],composite z-score [18],composite z-score [19],composite z-score [20]
C=CCC(OC(C)=O)[C@@H]1[C@@H](N(Cc2ccc(-c3cccc(C(F)(F)F)c3)o2)C(=O)c2ccc(-c3ccccc3)cc2)c2cc(OCCCO)ccc2N1C(=O)c1ccc2ccccc2c1 (stereo not given in full),-1.39,0.729 (inactive),1.16 (inactive),0.136 (inactive),0.254,-0.28 (inactive),-0.0485,0.28,0.461,-0.0828,0.194,-0.151,0.397,0.697 (inactive),0.225,0.099,0.1,0.695,0.15,1.22
C=CCN1C(=O)[C@@]2(O[C@@H](CCn3cc([C@H](O)c4ccccc4)nn3)[C@H]([Si](C)(C)c3ccc(OC)cc3)[C@H]2C)c2cc(N3C(=O)c4cccc5cccc3c45)ccc21,0.183,0.584 (inactive),1.18 (inactive),1.31 (inactive),1.5,-0.76 (inactive),-0.189,-0.684,-0.193,-0.199,0.0764,-0.236,0.401,-0.447 (inactive),-0.859,-1.37,-1.04,-1.06,-1.12,-0.893
COc1ccc([Si](C)(C)[C@H]2[C@H](CC(=O)N3Cc4ccccc4C[C@H]3CO)O[C@@]3(C(=O)N(C)c4ccccc43)[C@@H]2C)cc1,1.53,-1.52 (inactive),-2.06 (inactive),-0.0615 (inactive),2.13,0.456 (inactive),0.173,1.91,1.08,-0.0839,1.52,-0.127,-0.431,-2.06 (inactive),0.891,1.29,1.01,1.4,1.53,1.58
CN1C(=O)C2C(C3CC3)C=C3CN(Cc4cccc(Cl)c4)[C@@H]([C@@H](O)Cc4ccccc4)C3C2C1=O (stereo not given in full),1.57,0.347 (inactive),-1.87 (inactive),-0.539 (inactive),2.94,1.71 (inactive),-0.126,1.23,1.15,-0.0679,1.11,-0.217,-0.534,-1.32 (inactive),0.939,1.13,0.621,0.961,0.396,-0.262
COCCCNC(=O)[C@@H]1c2ccccc2C(=O)N(Cc2ccc(OC(F)(F)F)cc2)[C@H]1c1ccc(CO)cc1,1.34,-0.975 (inactive),-0.153 (inactive),-0.97 (inactive),2.36,-0.518 (inactive),-0.0687,0.489,0.554,-0.0949,0.499,0.21,0.215,0.0366 (inactive),0.393,0.723,0.0725,0.481,0.743,0.639
